Source: PubChem BioAssay AID651812 (National Center for Advancing Translational Sciences (NCATS), 2012)
In all, about 2,100 compounds went through this assay and about 650 (31%) were called active. Not shown: some 16% with an inconclusive outcome. The call rests on the fitted dose curve; in most records, active means well fitted inhibition curve with a large enough effect; inconclusive means small, poorly fitted or top-dose-only effect; inactive means flat fitted curve, though single readings scatter. The list shows a part of the results.

Experiment: qHTS for inhibitors of Vif-A3G interactions: Cherry picks; further: nearly all actives have a fitted effect of over 80% in size
Settings: HeLa A3G-eYFP + Vif (tagged APOBEC3G with the HIV-1 protein that degrades it), 24 h; Potency: eYFP fluorescence increase; series mostly up to 36.9 µM
How it was run: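 Cherry-picked compounds tested at several concentrations on A3G-eYFP/Vif HeLa cells for 24 hours; loss of Vif-driven degradation read as eYFP fluorescence by cytometric plate imaging, 488 nm excitation, 500-530 nm emission.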
Potency means the concentration at half of the fitted maximal effect.

Potency, active:
O=Cc1sc(Nc2ccccc2)nc1Cl 23.1 µM
COc1ccc2nc(SCC(=O)N3CC(=O)Nc4ccccc43)c(C#N)cc2c1 23.1 µM
CC(=O)N/N=C/c1cc(C(C)(C)C)cc(/C=N/NC(C)=O)c1O 23.1 µM
CN(C)c1ccc2ccc3cccc4ccc1c2c34 14.6 µM
O=C(Nc1ccc([N+](=O)[O-])cc1)C(Cc1ccccc1)N1C(=O)c2cccc3cccc(c23)C1=O (configuration not stated) 14 µM
CCCN1C=CC(=CC=C(C#N)C#N)C=C1 15.8 µM
Cc1ccc(-c2nc(-c3cc4cccc(OCc5cccc(F)c5)c4oc3=O)no2)cc1 18.4 µM
CCSc1nnc(-c2sc3nnc(-c4ccccc4)c(-c4ccccc4)c3c2N)o1 10.3 µM
Cc1ccc2nccc(/C=C/c3ccc(N(C)C)cc3)c2c1 16.4 µM
O=C1/C(=C/c2ccc(N3CCCC3)cc2)NC(=S)N1C1CC1 3.66 µM
COc1cc(Nc2nc3ccccc3n3nnnc23)cc(OC)c1OC 20.6 µM
Cc1ccc(/C=C2/NC(=O)N(Cc3ccccc3)C2=O)s1 23.1 µM
Nc1c(C(=O)N/N=C/c2cccnc2)oc2nc(-c3ccccc3)cc(-c3ccco3)c12 5.8 µM
Cc1ccc(C(=O)NCCn2c(N)c(C#N)c3nc4ccccc4nc32)cc1 23.1 µM
COc1cc(OC)c(/C=C/c2ccc3ccccc3[n+]2C)c(OC)c1 10.3 µM
COc1ccc(/C=c2\s/c(=C/C(=O)c3ccc(C)cc3)[nH]c2=O)c(OC)c1 20.6 µM
COc1ccccc1CNC(=O)c1ccc(Nc2nc3ccccc3n3nnnc23)cc1 20.6 µM
CC(O)CN(CC(C)O)c1ccc2c(c1)Cc1cc([N+](=O)[O-])ccc1-2 (configuration not stated) 3.26 µM
CCN1/C(=C/c2cc[n+](C)cc2)C=Cc2cc(C)ccc21 23.1 µM
N#CCC(=O)N/N=C/c1ccc(N2N=C(c3ccccc3)CC2c2ccccc2)cc1 (configuration not stated) 20.6 µM
CC[N+](C)(C(=O)O)/C(=C\c1ccccc1)c1ccnc2ccccc12 (configuration not stated) 18.4 µM
Cc1cc2nc3c(=O)n(Cc4ccccc4)c(=O)[nH]c3nc2cc1N 6.27 µM
O=C(NNC1=Nc2cccc3cccc1c23)c1ccc(Br)cc1 18.4 µM
O=[N+]([O-])c1cc(-c2nc(-c3ccccc3)no2)ccc1NCc1ccco1 10.3 µM
Cc1ccc(SC2=C(Sc3ccc(C)cc3)C(=O)c3ccccc3C2=O)cc1 16.4 µM
COc1cccc2nccc(/C=C/c3ccc(N(C)C)cc3)c12 20.6 µM
CCCCNc1c(-c2ccc(SC3CCCCC3)cc2)nc2cnccn12 2.8 µM
Cc1c(-c2nnc(SCC(=O)Nc3ccccc3F)o2)nnn1-c1ccc(F)cc1 23.1 µM
CCc1cccc2cc3c(N)c(C(=O)Nc4ccc(S(=O)(=O)N5CCCC5)cc4)sc3nc12 4.98 µM
C=CCn1cc(/C=C/c2cc[n+](C)cc2)c2ccccc21 7.04 µM
CN(C)c1ccc(C=C2SC(=S)N(Cc3ccco3)C2=O)cc1 2.8 µM
CCOC(=O)C1=C(Cc2ccc(Cl)cc2)C(=O)c2ccccc2C1=O 16.4 µM
N#C/C(=C\c1ccc(-c2ccc(F)cc2F)o1)c1nc2ccccc2[nH]1 20.6 µM
CCOC(=O)CCc1ccc(NC(=O)/C=C/c2ccc([N+](=O)[O-])o2)cc1 23.1 µM

Potency, inactive:
COc1cccc(Nc2nc(Nc3ccc(Cl)c(C(=O)O)c3)nc(C)c2[N+](=O)[O-])c1
CC(=O)Nc1ccc(S(=O)(=O)Nc2nc3ccccc3nc2Sc2nncn2C)cc1
Cc1ccc(-c2cc(NC=O)c3ncc(-c4cccc(C(=O)N(C)C)c4)n3c2)cc1
CC(NC1=CC(=O)c2cccnc2C1=O)C(O)c1ccccc1 (configuration not stated)
COc1ccc(-c2cnc3c(c2)CCC3(C#N)C#N)cc1
Nc1cccc(CCc2nc3cc4ccccc4cc3[nH]2)c1
CCOC(=O)c1sc(NC(=S)NC(=O)c2ccco2)nc1C
COc1cc(C2C3=C(COC3=O)Oc3cc4c(cc32)OCO4)ccc1OC(C)=O (configuration not stated)
CCCCn1c(N)c(N(Cc2ccccc2OC)C(=O)c2ccc([N+](=O)[O-])s2)c(=O)[nH]c1=O
CCn1c2ccccc2c2cc(NC(=O)CNCc3ccccc3OC)ccc21
Cc1ccc(NC(=S)NC(=O)c2ccc(F)cc2)cc1S(=O)(=O)Nc1cccc(Cl)c1
Cc1cc(N)cc(C)c1-c1c(Br)cc(N)cc1Br
Cc1noc(C)c1COc1cccc(C(=O)OCC(=O)N2CC(=O)Nc3ccccc32)c1
COc1ccc2nc(NC(=O)c3ccc([N+](=O)[O-])o3)sc2c1
CCCn1c(SCC(=O)Nc2ccccc2OC)nnc1-c1ccco1
CCN(CC(=O)Nc1ccccc1-c1ccccc1)Cc1nc2ccccc2c(=O)[nH]1
COC(=O)c1cc(Nc2nc3ccccc3nc2NS(=O)(=O)c2ccc(C)cc2)ccc1Cl
COc1cc(C(=O)Nc2ccc3c(c2)nc(C)n3C)cc(OC)c1OC
CCN(CC)c1ccc(/C=N/NC(=S)NC)c(O)c1
CC(=O)Nc1cccc(-c2ccnc3c2CC(C(=O)Nc2ccc4c(c2)OCO4)O3)c1 (configuration not stated)
Cc1cc(C)n(-c2nnc3n2N=C(c2c[nH]c4ccccc24)CS3)n1
O=C(N/N=C/c1cccs1)c1n[nH]c2c1CCC2
CCCCOc1ccc(-c2nnn(CC(=O)NCc3ccco3)n2)cc1
O=C(N/N=C/c1cccc2ccccc12)c1cc2ccccc2o1
N#C/C(=C\c1cccnc1)c1nc2ccccc2[nH]1
CC(=O)c1cccc(-c2ccnc3c2CC(C(=O)Nc2cccc(NS(C)(=O)=O)c2)O3)c1 (configuration not stated)
Cn1c(=O)c2cc(NC(=O)Cc3cccc4ccccc34)ccc2n1-c1ccccc1
COc1cc(-c2cnc3c(NC(C)=O)cc(-c4ccccc4CN(C)C)cn23)cc(OC)c1OC
O=C(/C=C/c1ccccc1)Nc1ncn[nH]1
O=C1[C@@H]2[C@@H](CN3CN(c4ccccc4)N=C(c4ccccc4)[C@@]23c2ccccc2)C(=O)N1c1ccccc1
Cc1cccc(/C=C/C(=O)c2ccc([N+](=O)[O-])o2)c1
Cc1cc(/C=C2\SC(=Nc3ccccc3)NC2=O)c(C)n1-c1ccc(S(N)(=O)=O)cc1
CCN(CC)c1ccc(NC(=O)CSc2nc(C3CC3)nc3ccccc23)cc1C
CCOc1ccccc1C1CC(=O)NC2=C1C(=O)CCC2 (configuration not stated)
CSCC[C@H](NC(=O)[C@H](Cc1ccccc1)n1c(=O)[nH]c2ccccc2c1=O)C(=O)N1CCC[C@@H]1C(=O)O
C=CCN=c1scc(-c2ccc(F)cc2)n1/N=C/c1ccccn1
O=C(Cn1nc2c(cc1=O)CCCC2)NCc1ccc(Cl)cc1
CS(=O)(=O)N(CC(=O)N1CCN(Cc2ccccc2)CC1)c1ccccc1F
COc1ccc(COc2cc(-c3cccc(OC)c3)nc3ccc(NC(=O)C(C)C)cc23)cc1
O=C(NCc1ccccc1)C1Cc2c(-c3ccc(Cl)cc3)ccnc2O1 (configuration not stated)
COc1ccc(S(=O)(=O)N2CCCOC2CNC(=O)C(=O)NCCc2ccco2)cc1C (configuration not stated)
COc1cc(/C=N/NC(=O)c2cc(-c3c(C)nn(-c4ccccc4)c3C)n[nH]2)ccc1O
C/C(=N/NC(N)=S)c1ccc(Br)s1
Cc1cc(N/N=C/c2ccc(O)cc2O)nc(-n2nc(C)cc2C)n1
O=c1[nH]c(-c2cccnc2)nc2sc(-c3ccccc3)cc12
CCCOC(=O)/C(=C\c1ccc([N+](=O)[O-])o1)NC(=O)c1ccccc1
O=C(NC1CCCC(C(F)(F)F)C1)c1ccc([N+](=O)[O-])o1 (configuration not stated)
CC(C)n1cc(NC(=O)c2cc(-c3ccccc3)on2)cn1
Cc1ccc2[nH]c3c(c2c1)CCCC3NC(=O)CCl (configuration not stated)
Cc1ccc(NC(=O)C(=Cc2ccc(C(=O)O)cc2)C(=O)Nc2ccc(C)cc2C)c(C)c1
CCCOc1ccccc1C1CC(=O)Nc2cc3c(cc21)OCO3 (configuration not stated)
COc1ccc(NC(=O)C2(C)Cc3c(-c4cccc(C(N)=O)c4)ccnc3O2)cc1 (configuration not stated)
O=C(NCCN1C(=O)S/C(=C\c2ccc(OC(F)F)cc2)C1=O)c1cnccn1
O=C(Cn1cnc2c(cnn2-c2ccc(F)cc2)c1=O)NCc1ccco1
Cc1cc2nc(SCCOC(=O)Nc3cccc(Cl)c3)nc(C)c2cc1C
COc1cccc(Cn2c(-c3nonc3N)nc3ccccc32)c1
O=c1c2cc3ccccc3n2cnn1Cc1ccccc1F
COc1ccccc1CCC(=O)Nc1ccc2c(c1)c(=O)n(C)n2Cc1ccc(F)cc1
CC(=O)Nc1ccc(S(=O)(=O)Nc2nc3ccccc3nc2Nc2ccc3ccccc3c2)cc1
CC(=O)c1cccc(-c2ccnc3c2CC(C(=O)Nc2ccc4c(c2)OCO4)O3)c1 (configuration not stated)
Cn1c(=O)[nH]c(=O)c2c1nc(Br)n2Cc1cccc(Br)c1
COc1cc(OC)c(C2Nc3cccc4cccc(c34)N2)c(OC)c1
COc1ccc(/C=N\NC(=O)c2ccccc2F)cc1COc1ccc(F)cc1F
C/C(=N\NC(=S)NCc1ccccc1)c1cccs1
COC(=O)c1[nH]c2c(c1C(=O)OC)CCc1ccccc1-2
COc1ccc(-c2n[nH]c(C)c2-c2ccc(OC)c(OC)c2)c(O)c1
COc1ccc(-c2cnnc(N/N=C/c3ccc(O)c(OC)c3)n2)cc1
COc1ccc(NC(=O)CN2C(=O)C3(SCC(=O)N3c3ccccc3)c3ccccc32)cc1Cl (configuration not stated)
CSC1=NC(C(Cl)(Cl)Cl)N=C(c2ccccc2)N1 (configuration not stated)
COc1ccc(C)cc1Nc1c2c(nc3ccccc13)CCC2
Cc1c(C(=O)Nc2ccc(C(C)C)cc2)sc2nc3n(c(=O)c12)CCC3
COc1cccc(C(=O)Nc2ccc(N3CCCC3)cc2)c1
Cc1nc(-c2ccc(Cl)cc2)sc1C(=O)NN
